# Bioassay records from PubChem BioAssay.
# Pin1 inhibitor = blocks the human prolyl isomerase Pin1 | Q13526 | Pin1 FP peptide displacement, HiFluor488, 10 min | Potency, µM (top dose mostly 115 µM), inactives show top-dose activity, negative = inhibition, actives largely listed as inhibitors | 0.009% of 390,000 active; active = well fitted inhibition curve with a large enough effect in the polarisation, with a control signal flat, not every such curve was filed as active; inconclusive = small, poorly fitted or top-dose-only effect, or effect the other way, or a change in a side signal; inactive = no such curve, though single readings can be large or run the other way; the % refers to the polarisation; also: potency is read from the fitted curve at half-maximal effect
# Target sequence (Q13526 whole entry, looked up): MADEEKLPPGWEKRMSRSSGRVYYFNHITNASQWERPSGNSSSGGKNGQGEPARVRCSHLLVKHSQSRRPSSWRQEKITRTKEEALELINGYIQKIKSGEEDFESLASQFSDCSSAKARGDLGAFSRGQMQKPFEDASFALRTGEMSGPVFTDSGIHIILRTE
# PI4K2A inh = inhibitors of human PI4K2A; purified PI4K2A, ADP-Glo luminescence, 1 h; stronger effect = lower value; AID 1346378; Q9BTU6; 0.13% of 420,000 active; activity change, negative = inhibition, % at 76.9 µM; in the data active = activity change below about -50%; inconclusive = mostly about -30% to -49%;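 also: -100% = wells without enzyme as full effect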
#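 ADP-Glo luminescence measured ADP generated by PI4K2A enzyme (4 ug/mL before mixing) with 1.2 mM PI substrate (pre-mix) and 300 microM ATP (pre-mix). Tris pH7.5 buffer with MgCl2, Triton X-100; 1 h reaction at ambient temperature.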
# PI5P4Ka inh = PI5P4K alpha (human) kinase inhibition; max response, %; AID 652105; 1.2% of 330,000 active; P48426; PI5P4Kalpha enzyme, ADP-Glo luminescence, 60 min; stronger effect = lower value; active = max response of -50% or lower; inconclusive = between -30% and -50%; inactive = -30% or higher; also: value at the top dose of about 77 µM
#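 ADP-Glo luminescence end-point after a 60 min room-temperature kinase reaction. PI5P4Kalpha and substrate in HEPES pH 7.4 buffer with EGTA, 0.1% CHAPS and 5% DMSO; ATP at 5 microM final.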
# GoLoco inh red = inhibitors of human Gai1-RGS12 GoLoco interaction (red fluorophore). P63096. Potency, µM (titrated, usually from 61.6 µM), without a hit: top-dose activity, negative = inhibition, hits mostly inhibitors. Gai1:RGS12 GoLoco peptide FP, rhodamine, 10 min. 0.44% of 230,000 active; active = well fitted inhibition curve with a large enough effect, not every such curve was filed as active; inactive = no such curve, though single readings can be large or run the other way; also: potency is read from the fitted curve at half-maximal effect; nearly all actives have a fitted effect of over 30% in size
# Target sequence (P63096 whole entry, looked up): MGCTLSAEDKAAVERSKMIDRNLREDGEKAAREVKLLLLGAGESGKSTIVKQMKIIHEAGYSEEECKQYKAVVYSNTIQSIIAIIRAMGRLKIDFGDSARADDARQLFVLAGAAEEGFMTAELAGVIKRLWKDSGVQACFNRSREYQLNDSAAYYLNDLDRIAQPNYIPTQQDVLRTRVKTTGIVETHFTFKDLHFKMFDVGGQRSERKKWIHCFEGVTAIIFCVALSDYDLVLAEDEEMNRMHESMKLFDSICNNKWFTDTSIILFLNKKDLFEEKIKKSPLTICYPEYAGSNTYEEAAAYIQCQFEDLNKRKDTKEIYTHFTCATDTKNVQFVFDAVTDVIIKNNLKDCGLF
# Tb PGK inh = inhibitors of T. brucei phosphoglycerate kinase; P07378; PGK/GAPDH coupled, Kinase-Glo luminescence, 60 min; Potency, µM (doses to about 57.5 µM), without a hit: top-dose activity change, negative = inhibition, usual class: inhibitors; 0.043% of 380,000 active; AID 602233; also: potency is read from the fitted curve at half-maximal effect; nearly all actives have a fitted effect of over 60% in size
#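 Recombinant glycosomal PGK reaction used 1,3-bisphosphoglycerate generated in-well by GAPDH (100nM final) in 100mM TEA pH 7.6, 5mM MgCl2, 0.01% Tween-20. After 60 minutes at room temperature, ATP was read by Kinase-Glo Plus luminescence end-point.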
# KAT2A inh = GCN5L2 (KAT2A) acetyltransferase inhibition; Q92830; GCN5L2 HAT assay, ThioGlo1 CoA-SH fluorescence; 0.21% of 390,000 active; Potency, µM (doses to about 58.9 µM), for the others: at the highest dose activity change, negative = inhibition, hits mostly inhibitors; also: potency is read from the fitted curve at half-maximal effect
#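 Free CoA generated was detected with ThioGlo1 (50uM) fluorescence at Ex340nm/Em540nm, read immediately and after 20 min at room temperature. Enzyme, 20 nM in HEPES pH 7.5 buffer, saw compounds 15 min before adding 75uM H3(1-25) peptide and 70uM acetyl-CoA.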
# Numbers without * were called inactive; i = inactive; ? = inconclusive; · = no result shown; ! = repeats disagree; [ ] = remark or other dose. This is a sample that favours compounds with a hit; in the whole collection about 1.2% have one here. Unless noted, calls follow the shape of the dose curve; as a rule, active = well fitted curve in the direction sought with a large enough effect; inconclusive = small, poorly fitted or top-dose-only effect, or another doubt; inactive = no such curve, though single readings can be large; an effect the other way counts as inactive or inconclusive. Unless noted, % is scaled to controls: 0 for no effect and ±100 for the full control effect.
SMILES,Pin1 inhibitor,PI4K2A inh,PI5P4Ka inh,GoLoco inh red,Tb PGK inh,KAT2A inh
CCN1C(=O)N[C@@H](c2cccs2)C(C(=O)OC)=C1C,-0.4%,4.4,-0.4,-2.8%[14.2 µM],-7.1%,·
COc1cc(/C=C2\SC(=O)N(CC(=O)Nc3cccc(C)c3)C2=O)cc([N+](=O)[O-])c1O,·,1.8,-91.7*,4.1%,?,-10.0%
O=C(Nc1cccc(Cl)c1N1CCOCC1)c1ccc(Br)o1,-0.8%,-10.1,15.9,·,-0.7%,-5.2%
O=[N+]([O-])c1cc2oc3c(c2c(C=NCc2ccncc2)c1O)CCCC3,4.6%,-12.8,-80.8*,5.2%,-10.3%,-19.2%
CCOc1cccc(C(=O)NC(=S)Nc2ccc(Cl)cc2C(=O)O)c1,0.8%,1.8,-59.8*,6.9%,-2.2%,-0.8%
OC(CNCCC1C=Nc2ccccc21)Cn1c2ccc(Cl)cc2c2cc(Cl)ccc21 (stereo unspecified),12.4%,1.8,6.5,8.6%,8.8%,-8.4%
Cc1cccc(NC(=O)CSc2nnc(-c3ccco3)c(-c3ccco3)n2)c1C,·,-28.5,-77.4*,3.9%,-18.8%,?
O=c1[nH]c(/C=C\c2ccc(O)cc2)nc(O)c1[N+](=O)[O-],1.1%,-10.0,-89.4*,·,-18.7%,-24.7%
NS(=O)(=O)c1ccc(NNC(=O)c2ccc(Br)o2)c([N+](=O)[O-])c1,4.2%,-26.1,4.0,·,?,-7.1%
CCc1ccc(S(=O)(=O)c2cnc(SCC(=O)Nc3ccc(OC)cc3OC)[nH]c2=O)cc1,-7.8%,-1.9,·,·,8.8%,-3.1%
Nc1cnc(CNc2ccccc2Cl)cn1,7.3%,-1.5,-3.4,0.3%,1.0%,-7.5%
NC1=C(Cl)C(=O)c2ccc(S(N)(=O)=O)cc2C1=O,-7.0%,?,?,·,-21.6%,·
O=C1N=c2ccccc2=C1c1sc(Nc2cccc(O)c2)nc1O,?,1.5,?,·,-9.5%,-22.9%
O=C(NNc1nc(-c2ccc(F)cc2)cs1)c1ccccc1,4.1%,7.2,-52.6*,4.2%,-2.5%,-9.2%
Cc1cccc(Nc2nc(N)nc(N)c2N=O)c1,-10.6%,-19.3,-50.9*,·,-5.4%,·
COc1cc(/C=C2/C(=O)N(c3cccc(Br)c3)N=C2C)cc(OC)c1O,32.6%,-54.0*,6.8,·,-9.1%,-26.7%
CCOc1ccc(NC(=O)CN(c2ccc(OC)c(OC)c2)S(=O)(=O)c2ccc(C)cc2)cc1,-2.0%,-0.4,2.7,·,-3.9%,-9.5%
NC(=O)COC(=O)c1ccc(S(=O)(=O)NCc2ccco2)cc1,-2.3%,-7.1,-11.5,1.7%,-28.7%,-10.3%
C/C=C(/C)C(=O)O[C@@H]1c2c(ccc3ccc(=O)oc23)O[C@@H]1C(C)(C)OC(C)=O,-4.5%,-1.1,4.8,4.9%,i,-5.1%
COc1ccc2c(c1)cc(C(=O)N/N=C/c1c(O)c(C(=O)O)cc3ccccc13)n2C,?,-1.0,-65.8*,·,-9.3%,-20.7%
CC(C)=CCc1cc([C@@H]2CC(=O)c3ccc(O)c(CC=C(C)C)c3O2)ccc1O,3.9%,-4.8,-99.5*,·,-10.6%,·
CCOc1cccc(CNc2ccc(O)cc2)c1OCc1ccccc1Cl,?,-53.0*!,-19.2,-26.8%,-12.4%,-7.6%
Cc1cc(F)ccc1S(=O)(=O)N1CCCCC1CCNC(=O)C(=O)NCc1ccccn1 (stereo unspecified),-4.3%,4.0,-5.1,·,i,-12.1%
CC1=NC(=O)C(N=Nc2cccc(O)c2)N1c1ccccc1 (stereo unspecified),-2.2%,0.0,·,15.8µM*,-4.1%,-9.7%
COc1ccc(/C=C2\SC(=S)NC2=O)cc1OS(=O)(=O)c1ccc(NC(C)=O)cc1,-2.0%,-4.7,-88.4*,6.2%,-3.0%,-15.6%
CCCc1nc(N)sc1C(=O)OCC,-2.3%,6.8,-0.1,3.9%,2.0%,0.891µM*
C=CCOC(=O)C1C(=O)CC(C)(O)C(C(=O)OCC=C)C1c1ccc(OCC)cc1 (stereo unspecified),-4.1%,-1.8,-5.5,-0.9%,-1.8%,-8.4%
CCC(=NNC(=O)c1cccc(S(=O)(=O)N2CCOCC2)c1)c1ccccc1,2.5%,-1.6,0.1,·,-0.1%,-0.6%
CC(C)(C)NC(=O)C(c1cccc2ccccc12)n1c(=O)c(-c2ccco2)nc2ccccc21 (stereo unspecified),·,-2.8,-60.6*,·,·,·
